Only some compounds are listed: those with a hit (about 4% of all), similar ones and a draw of the others.
KKLEB tox – CF airway cell cytotoxicity counter-screen | 360,000 compounds, 0.36% hits | activity change (cytotoxicity), % at 5 µM | KKLEB CF airway cells viability, ATPlite luminescence, overnight; stronger effect = lower value; cells stimulated with P. aeruginosa culture filtrate;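 active means corrected activity change at or below -50% at 5 µM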
CF NFkB inh – inhibitors of cystic fibrosis induced NF-kB; KKLEB NF-kB-GFP reporter, PAF-induced, GFP fluorescence overnight; inhibition, % at 5 µM; 360,000 compounds, 0.86% hits; AID 588850;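 active means at least 50% inhibition at 5 µM, scaled per plate between neutral and stimulator controls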;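 further: PAF is a Pseudomonas aeruginosa culture filtrate used as stimulus; plate controls were PAF-stimulated DMSO wells for no effect and unstimulated DMSO wells for full effect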
Peg3 prom inh – reduces Peg3 promoter-driven luciferase expression in HeLa | HeLa PEG-Prom luciferase reporter, luminescence, overnight | inhibition, % at 20 µM | 360,000 compounds, 1.7% hits | AID 588405;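 active means inhibition of at least 50% at 20 µM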
HIF-2a inh – inhibitors of HIF-2a; AID 624352; 360,000 compounds, 0.72% hits; 786-0 RCC cells HIF-2a reporter, luciferase luminescence, overnight; inhibition, % at 18.8 µM;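 active means inhibition of the luminescence signal of 40% or more relative to plate controls, in a single-dose primary screen at 18.75 µM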
TROY signal inh – inhibitors of TROY-dependent NF-kB signaling. AID 1347056. inhibition, % at 10 µM. 360,000 compounds, 0.98% hits. Q293 LMP1-TROYcd NF-kB luciferase reporter, 4 h;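 active means compounds whose plate-normalised and pattern-corrected inhibition of the luciferase reporter signal at the single screening dose is 50% or more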
TWEAK-Fn14 inh – TWEAK-Fn14 signaling inhibition | AID 1159606 | inhibition, % at 10 µM | 360,000 compounds, 2% hits | TWEAK-stimulated Fn14 reporter cells, luciferase luminescence, 8 h; in the data active means inhibition above about 50%
* marks the source's active call; other numbers are inactive results; · = not tested or not shown.

SMILES	KKLEB tox	CF NFkB inh	Peg3 prom inh	HIF-2a inh	TROY signal inh	TWEAK-Fn14 inh
COc1cc(NC(=S)Nc2ccc3c(c2)OCCO3)cc(OC)c1OC	12.3	-8.6	-65.8	-188.5	57.0*	36.2
CNc1ncnc(Sc2ccc(Cl)cc2)c1[N+](=O)[O-]	-13.0	22.6	-8.2	-10.9	-4.2	85.7*
COc1ccc2nc(NC(=O)C3CCN(S(=O)(=O)c4cccs4)CC3)sc2c1	-9.6	20.5	18.6	6.4	54.3*	55.0*
Cc1ccc(C)c(S(=O)(=O)N2CCN(C(=O)CNC(=O)c3sc4ccccc4c3Cl)CC2)c1	-17.6	10.9	3.5	6.0	-13.1	-28.0
Cc1cnc(NC(=O)c2sc3ccccc3c2Cl)s1	-53.5*	-26.7	7.5	12.1	49.0	85.1*
COc1cc(C(=O)NCc2ccc(-c3nc4ccccc4s3)cc2)cc(OC)c1OC	-20.3	22.0	-126.6	-113.8	-16.3	-40.0
Cc1ccccc1NC1=C/C(=N\S(=O)(=O)c2ccc(C(=O)O)cc2)c2ccccc2C1=O	-56.0*	100.1*	101.4*	56.2*	42.2	93.5*
O=C(Nc1ccc2c(c1)OCCO2)c1coc2ccccc2c1=O	3.8	24.8	3.3	16.6	85.4*	86.9*
O=C(/C=C/c1ccc2c(c1)OCCCO2)c1ccccc1O	-21.8	33.1	-175.8	-158.1	55.6*	74.6*
CCN(CC)c1nc(C#N)nc(N(CC)CC)n1	-6.7	11.6	4.2	16.5	1.1	-0.8
N#Cc1cnn(CC2CCCCC2)c1N	6.9	5.5	6.3	16.7	·	60.6*
COc1cccc(-c2nc(C(=O)NCC3CCCO3)cc3c2[nH]c2ccccc23)c1 (centres undefined)	3.7	-43.8	55.7*	-9.8	1.8	33.5
COc1ccc(Nc2cc(Nc3cccc(OC)c3)ncn2)cc1	-37.0	40.2	-132.9	-156.1	-20.1	-4.5
Cc1cc(C)nc(SC2=CS(=O)(=O)c3ccccc32)n1	-4.4	29.8	33.9	-3.7	15.1	53.3*
C=C(C)c1nc(Oc2ccccc2)nc(Oc2ccccc2)n1	1.2	5.9	106.0*	11.2	-12.5	36.6
Cc1ccccc1-n1ncc(C(C)NS(=O)(=O)c2sccc2C)c1C (centres undefined)	7.0	-16.0	19.0	17.0	-10.1	-2.8
O=c1c2ccccc2nc(/C=C/c2ccccc2)n1CCCO	0.8	2.2	-30.6	-17.9	-19.4	-14.4
CCn1cc(/C=C(\NC(=O)c2ccccc2F)C(=O)NCCCN2CCOCC2)c2ccccc21	5.3	6.6	-7.8	0.1	-22.9	67.9*
CCc1ccc(CNC(=O)C2CCCN(S(=O)(=O)N(CC)c3ccccc3)C2)cc1 (centres undefined)	14.2	-1.5	16.6	-7.0	-7.5	-6.4
O=C1c2c(Br)c(Br)c(Br)c(Br)c2C(=O)N1c1ccccn1	3.8	-4.7	52.2*	39.9	12.5	39.4
COc1cccc(-c2noc(-c3ccc(Cl)nc3)n2)c1	0.1	-48.9	-299.6	-164.7	-27.1	-25.6
Cc1cc(N2C(=O)C(O)=C(C(=O)c3cc4ccccc4o3)C2c2cccc(Br)c2)no1 (centres undefined)	16.2	-32.6	15.1	-10.3	-10.2	-11.8
CCN1CCN(S(=O)(=O)c2ccc(Cl)c(C(=O)N(C)Cc3ccc(Cl)cc3Cl)c2)CC1	-4.9	10.1	3.4	17.1	2.9	21.7
COc1ccc(NC(=O)CN2C(=O)NC3(CCCc4ccccc43)C2=O)c(OC)c1 (centres undefined)	2.9	7.7	4.5	4.7	-2.4	0.5
COc1ccc(CN(C)C(=O)c2cc(S(=O)(=O)Nc3ccccc3F)ccc2C)c(OC)c1	-0.3	4.1	-9.0	2.3	-19.0	53.0*
SMILES	KKLEB tox	CF NFkB inh	Peg3 prom inh	HIF-2a inh	TROY signal inh	TWEAK-Fn14 inh
CC12C=CC(=O)C=C1CCC1C2C(=O)CC2(C)C1CCC2(O)C(=O)CO (centres undefined)	21.8	35.7	3.6	5.4	-1.7	-13.1
NC(Cc1ccc(Cl)cc1)c1csc(Nc2ccc(C(F)(F)F)cn2)n1 (centres undefined)	-7.2	27.4	100.9*	11.6	0.0	5.4
Cc1cc(-c2ccc(C(C)C)c(S(=O)(=O)N3CCC(C)CC3)c2)on1	21.9	13.2	25.9	23.7	14.3	-8.8
CCC(C)NCCOc1ccc(C(C)(C)c2ccccc2)cc1 (centres undefined)	-20.1	33.0	80.7*	8.4	6.5	1.3
CC1(C)CC(=O)C=C(c2ccccc2-c2ccc(S(C)(=O)=O)cc2)C1=O	-4.0	3.2	-21.9	5.1	-11.3	-8.4
C[C@@H]1CCCCO[C@H](CN(C)C(=O)Nc2ccc(C(F)(F)F)cc2)[C@@H](C)CN([C@H](C)CO)C(=O)c2cc(NC(=O)c3ccncc3)ccc2O1	9.8	-2.2	7.8	12.9	0.1	-27.8
Cc1ccc(C(=O)O/N=C(\N)c2nonc2N)cc1	13.5	-6.3	-149.0	-83.4	66.0*	54.9*
CC1CCc2ccccc2N1CC(=O)Nc1cccc(S(=O)(=O)N2CCCC2)c1 (centres undefined)	6.5	13.7	13.8	11.5	15.5	0.5
CCC(C)Nc1ccc(NC(C)CC)cc1 (centres undefined)	-36.9	59.9*	65.4*	19.2	39.2	68.6*
COc1cccc(/C=N/Nc2ncnc(Cl)c2N)c1O	-32.8	46.1	84.6*	62.9*	60.6*	-5.1
CCN(CC)CCNC(=O)c1ccc(NC(=O)c2cc(-c3ccco3)nc3ccccc23)cc1	-3.4	-29.9	60.9*	23.7	3.7	-9.4
Cc1ccc(Cl)cc1N1CCN(C(=O)CSc2nnc3n2C(C)(C)Cc2ccccc2-3)CC1	-8.2	22.9	21.4	10.3	72.4*	95.9*
COc1cc(CN2C[C@@H](CO)O[C@@H](n3cnc4c(N(C)C)ncnc43)C2)cc(OC)c1OC	7.1	-0.4	2.3	4.7	2.0	-18.2
CCC(=O)Nc1ccc2c(c1)OCCO2	-2.3	3.3	-17.6	-2.2	14.3	34.7
CN(C)c1ccc(C=c2c3cc(O)ccc3n3c2cc(-c2ccccc2)[n+]3C)cc1	-8.3	-71.0	46.5	-72.7	26.9	39.9
O=C1C2C3c4ccccc4C(c4ccccc43)C2c2nc3ccccc3n21 (centres undefined)	12.4	-12.5	0.8	17.8	·	51.5*
COc1cccc(CNc2nc(NCC3CC3)nc3ccsc23)c1OC	-4.9	-0.6	10.7	22.3	25.5	17.8
CC1(C(=O)Nc2cccc(Oc3ccccc3)c2)CCN1Cc1ccccc1OC(F)F (centres undefined)	-21.4	24.2	2.0	7.1	7.9	23.1
COc1ccc(NC(=O)c2ccc3ccccc3c2OC)cc1	-10.0	25.3	-238.1	-335.1	-45.1	-25.4
CC(C)(c1ccccc1)c1ccc(OCCCN2CCNCC2)cc1	2.1	5.9	79.4*	15.8	15.0	7.7
COc1cccc(NC(=O)C2CCN(C(=O)[C@@H]3Cc4ccccc4CN3C(=O)OC(C)(C)C)CC2)c1	18.1	-5.8	-4.5	-15.8	-2.8	17.2
CCC(=O)Nc1ccc(NC(=O)c2ccccn2)cn1	-17.7	3.9	-68.1	-61.8	1.5	46.5

Assay outcomes deposited in PubChem BioAssay by Sanford-Burnham Center for Chemical Genomics.
